# SNCA expr inh – inhibitors of alpha-synuclein (SNCA) gene expression; HEK-293 SNCA-luciferase knock-in, luminescence, 24 h; Potency, µM (highest dose often 57.2 µM), without a hit: at the top dose activity change, negative = inhibition, most hits filed as inhibitors; hit rate 0.17% among 140,000; AID 1671194;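 further: plate controls were DMSO cells for no effect and cell-free wells for full effect; nearly all actives have a fitted effect of over 45% in size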
# FLuc inh – inhibitors of firefly (Photinus pyralis) luciferase; P08659; purified P. pyralis luciferase, luminescence, biochemical; Potency, µM (series often up to 115 µM), hits mostly inhibitors; hit rate 2.5% among 76,000; further: nearly all actives have a fitted effect of over 65% in size
#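 Luminescence read by CCD imaging after purified firefly luciferase (10nM final) was added to substrate buffer holding 10uM D-luciferin and 10uM ATP, pH 7.5, pre-dosed with compound.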
# NIH3T3 tox – kills NIH 3T3 cells | NIH 3T3 viability, CellTiter-Glo ATP luminescence, 48-72 h | Potency, µM (highest dose often 96.7 µM), for inactives: top-dose activity change, negative = cytotoxicity, usual class: inhibitors | hit rate 4.3% among 94,000; further: nearly all actives have a fitted effect of over 55% in size
#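 Cytotoxicity is measured as loss of cellular ATP: NIH 3T3 cells (400/well) are exposed to compound for 48 or 72 hr at 37 °C, then CellTiter-Glo luminescence is imaged after 10 min at room temperature.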
# HEK293 tox – cytotoxic compounds in HEK 293 cells; HEK 293 viability, ATP luminescence (CellTiter-Glo), 48-72 h; Potency, µM (titrated, usually from 115 µM), for inactives: at the highest dose activity change, negative = cytotoxicity, actives largely listed as inhibitors; hit rate 6.6% among 94,000; AID 1345083; further: nearly all actives have a fitted effect of over 60% in size
#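 CellTiter-Glo luminescence (cellular ATP) was read after 48 or 72 hr of compound exposure at 37 degree Celsius. Cells were HEK 293 plated at 250 cells/well.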
# NPR1 antag – antagonists of human natriuretic peptide receptor Npr1; hit rate 1.6% among 76,000; P16066; Potency, µM (top dose mostly 46.3 µM), inactives show at the highest dose activity change, negative = inhibition, usual class: inhibitors; HEK293 hNpr1 GloSensor cGMP, ANP-stimulated luminescence; calls by dose curve; further: nearly all actives have a fitted effect of over 60% in size
# Target sequence (P16066 whole entry, looked up): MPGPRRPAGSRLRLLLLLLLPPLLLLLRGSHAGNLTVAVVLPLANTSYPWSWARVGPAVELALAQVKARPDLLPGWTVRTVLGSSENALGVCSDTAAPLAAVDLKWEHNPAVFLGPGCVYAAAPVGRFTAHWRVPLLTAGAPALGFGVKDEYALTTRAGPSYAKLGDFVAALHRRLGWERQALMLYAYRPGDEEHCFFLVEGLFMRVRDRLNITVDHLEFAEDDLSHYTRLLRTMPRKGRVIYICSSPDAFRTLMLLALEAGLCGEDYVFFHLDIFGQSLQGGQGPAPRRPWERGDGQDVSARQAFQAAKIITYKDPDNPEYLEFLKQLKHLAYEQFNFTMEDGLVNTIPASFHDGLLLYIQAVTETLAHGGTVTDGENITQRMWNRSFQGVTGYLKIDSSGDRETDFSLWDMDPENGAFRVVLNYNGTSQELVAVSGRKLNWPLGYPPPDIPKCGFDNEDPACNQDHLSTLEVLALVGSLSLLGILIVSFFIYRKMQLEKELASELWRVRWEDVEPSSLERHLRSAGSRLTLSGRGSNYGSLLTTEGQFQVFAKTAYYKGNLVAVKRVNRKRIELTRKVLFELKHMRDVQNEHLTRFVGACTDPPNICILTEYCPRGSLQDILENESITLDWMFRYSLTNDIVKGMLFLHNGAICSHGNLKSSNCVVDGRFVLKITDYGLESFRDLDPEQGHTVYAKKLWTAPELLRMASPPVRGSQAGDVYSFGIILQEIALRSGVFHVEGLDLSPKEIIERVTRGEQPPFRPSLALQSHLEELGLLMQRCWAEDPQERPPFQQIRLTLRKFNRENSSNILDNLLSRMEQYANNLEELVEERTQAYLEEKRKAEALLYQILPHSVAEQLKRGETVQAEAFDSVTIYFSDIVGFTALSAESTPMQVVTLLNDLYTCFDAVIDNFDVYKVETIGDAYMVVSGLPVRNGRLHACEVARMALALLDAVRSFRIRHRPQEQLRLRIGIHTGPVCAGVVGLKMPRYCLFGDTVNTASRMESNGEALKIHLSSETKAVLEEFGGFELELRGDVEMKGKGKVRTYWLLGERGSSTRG
#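 HEK293 cells stably expressing human Npr1 and cGMP GloSensor pGS-40F, loaded 2 h with 2% GloSensor reagent, given compound 30 min at room temperature. Luminescence read before and 20 min after 0.1 nM hNppA.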
# SNCA viab count – counter-screen for SNCA expression inhibitors: cell viability. hit rate 0.12% among 150,000. Potency, µM (doses to about 57.1 µM), inactives show top-dose activity change, negative = cytotoxicity, most hits filed as cytotoxic. HEK-293-SNCA-luc viability, GF-AFC fluorescence, 24 h;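 further: 0% = DMSO-treated cells and -100% = medium-only wells without cells; nearly all actives have a fitted effect of over 30% in size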
#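 HEK-293-SNCA-luc cells (1500/well) plated 24 h, then exposed 24 h to a dilution series; GF-AFC added 30 min at 37C, fluorescence 405/540 nm; normalised to medium-only and DMSO wells, Hill fit.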
# Starred values were filed as active, the others as inactive; i = inactive; ? = inconclusive; . = not tested or not shown; [ ] = dose if it differs, or a comment. Rows were chosen to be rich in hits. Some 7.4% of all compounds tested hit in one or more screens of this group. Unless noted, the call rests on the fitted dose curve; in most records, active means well fitted curve in the direction sought with a large enough effect; inconclusive means small, poorly fitted or top-dose-only effect, or another doubt; inactive means no such curve, though single readings can be large; an effect the other way counts as inactive or inconclusive. Unless noted, on the % scale 0 is the no-effect control and ±100 the full control effect; potency means the concentration at half of the fitted maximal effect.
SMILES,SNCA expr inh,FLuc inh,NIH3T3 tox,HEK293 tox,NPR1 antag,SNCA viab count
O=C(Nc1ccc(Cl)cc1)c1cc(-c2ccc[nH]2)n[nH]1,49%,?,-25%,?,1%,0%
COc1cccc(CNC(=O)Nc2cccc(-c3ccc(N4CCCCC4)nn3)c2)c1,-69%,0.25µM*,?,32µM*,10µM*,-15%
CN(C)CCNC(=O)c1nc2nc(-c3ccccc3)c(-c3ccncc3)cc2n1C,7%[87.6 µM],i,100µM*,?,2%[70.6 µM],-3%[87.6 µM]
COCC(=O)N1CCN(CCCn2nc3n(c2=O)CCCC3)CC1,.,.,-10%,i,.,.
COC(=O)C1=C(C)N=C2SC=C(CC(=O)N3CCCCC3C)N2C1c1cccc(OC)c1 (stereo unspecified),-5%,i,-27%,?,-25%,11%
Cc1ccc(-c2ccccc2CN2CCN(C(=O)c3ccc(F)cc3)CC2)cc1Cl,1%,.,?,?,.,0%[12.5 µM]
CN(c1ccccc1)c1cc(=O)c2ccnc(-c3cncnc3)c2o1,-28%[87.6 µM],i,79µM*,-1%[172 µM],7%[70.6 µM],9%[87.6 µM]
COc1ccccc1Nc1ccnc(N2CCCC(C(=O)NCCSC)C2)n1 (stereo unspecified),52%,.,?,?,.,6%[12.5 µM]
Cc1ccc(C(=O)NC2CCN(Cc3ccc(-c4ccsc4)cc3)C2)cc1 (stereo unspecified),-9%,.,-14%,-15%,.,11%
Cc1ccsc1C(=O)N1CCC[C@H](n2c(=O)n(CC3CC3)c3cccnc32)C1,-19%,i,?,25µM*,-23%,-8%
CCOC(=O)c1c(C)n(-c2ccccc2)c2ccc(OC(=O)c3ccccc3NC(=O)C(C)(C)C)cc12,13µM*,.,.,.,.,?
O=c1cc(N2CCOCC2)oc2c(NC3CCOCC3)nccc12,-24%[87.6 µM],i,32µM*,-24%[172 µM],1%[70.6 µM],9%[87.6 µM]
CNC(=O)CCn1ncc2cc(OCc3ccccc3-c3cccc(CO)c3)ccc21,?,16µM*,?,79µM*,?,-12%[87.6 µM]
Cc1cc(C(=O)NC2CCCN(c3ccnc4ccnn34)C2)ccc1Cl (stereo unspecified),31%,.,?,?,.,?
COC1C(=O)N(c2cccc(F)c2)C12CCN(S(=O)(=O)Cc1ccccc1)CC2 (stereo unspecified),-9%,i,-17%,?,-3%,-10%
O=C(c1cc2n(n1)CC(c1ccc(Cl)cc1)OC2)N1CCN(c2ccc(F)cc2)CC1 (stereo unspecified),-12%,i,?,40µM*,?,-4%
CCOc1cccn2c(=O)c(-c3cc(C)n(-c4ccc(Cl)cc4)n3)c(C)nc12,-16%,i,-15%,?,-1%,-4%
Cn1ncc2c(C(=O)Nc3cccc(Cl)c3)cc(-c3ccccc3C(F)(F)F)nc21,.,.,-10%,?,.,.
COCC(=O)N1CCC(=O)N(CCC#N)C[C@H]2CN(C)c3ccccc3[C@@H]21,6%[25.6 µM],.,-31%[46.1 µM],?,.,-17%[23.9 µM]
COc1ccc(-c2cc(C[C@H]3CNCC[C@H]3CC(=O)NCc3ccc4c(c3)OCO4)no2)cc1,?,i,79µM*,?,-16%,5%
CCOc1ccc(-c2cc3n(n2)CCCN(C(=O)Cn2cnc4c2c(=O)n(C)c(=O)n4C)C3)cc1,24%,.,?,?,.,-3%
CC(=O)Nc1ccc(C2(C(=O)NCc3cccs3)CCC2)cc1,9%,i,i,4%,0%,3%
COc1ccc(Nc2ccnc(N3CC4CCC(C3)N4CC(F)(F)F)n2)cc1,1%,.,40µM*,32µM*,.,-9%
COc1ccc(CN2CCC3(CN[S+](=O)([O-])c4ccccc4N3)C2)cc1 (stereo unspecified),?,i,-24%,-19%,0%,-15%
